Assay outcomes (PubChem)
KCNQ2 block: rat KCNQ2 potassium channel inhibitors, primary screen, cell-based, CHO-K1, FluxOR thallium flux, B-score; Potassium voltage-gated channel subfamily KQT member 2 (Rattus norvegicus), O88943; 20 min; hits give low values; B-score at 10 µM; hit rate 1.1% among 310,000;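 active = fluorescence ratio B-score at most minus 3 library SDs, with starting brightness B-score within 2 library SDs, cut at about -5.5 in these data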
Target sequence (O88943 whole entry, looked up): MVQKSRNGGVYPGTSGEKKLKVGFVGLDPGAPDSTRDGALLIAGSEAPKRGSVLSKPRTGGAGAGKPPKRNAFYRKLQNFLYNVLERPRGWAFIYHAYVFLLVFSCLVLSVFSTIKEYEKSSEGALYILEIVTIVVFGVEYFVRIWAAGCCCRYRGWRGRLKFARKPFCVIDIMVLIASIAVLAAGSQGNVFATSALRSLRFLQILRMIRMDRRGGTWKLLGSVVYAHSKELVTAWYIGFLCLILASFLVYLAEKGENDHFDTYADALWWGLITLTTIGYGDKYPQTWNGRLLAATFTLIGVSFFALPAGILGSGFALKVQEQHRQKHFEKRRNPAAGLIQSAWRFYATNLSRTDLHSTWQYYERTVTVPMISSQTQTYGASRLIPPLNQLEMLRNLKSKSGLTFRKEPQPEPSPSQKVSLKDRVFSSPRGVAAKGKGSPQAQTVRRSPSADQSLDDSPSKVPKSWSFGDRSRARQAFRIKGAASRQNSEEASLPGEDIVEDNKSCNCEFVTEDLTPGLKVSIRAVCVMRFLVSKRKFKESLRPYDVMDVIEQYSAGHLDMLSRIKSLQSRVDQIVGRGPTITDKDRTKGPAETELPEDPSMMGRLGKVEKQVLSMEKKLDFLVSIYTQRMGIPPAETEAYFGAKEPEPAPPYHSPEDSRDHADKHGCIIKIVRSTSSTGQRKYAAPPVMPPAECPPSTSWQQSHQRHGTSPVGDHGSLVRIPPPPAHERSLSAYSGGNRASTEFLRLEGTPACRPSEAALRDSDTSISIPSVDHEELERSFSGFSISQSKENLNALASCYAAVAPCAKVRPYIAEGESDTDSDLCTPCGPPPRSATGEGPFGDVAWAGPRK
KCNQ2 pot: potentiators of rat KCNQ2 potassium channel | Potassium voltage-gated channel subfamily KQT member 2 (Rattus norvegicus), O88943 | CHO-K1 KCNQ2, FluxOR thallium flux fluorescence; hits give high values | B-score at 10 µM | hit rate 0.54% among 310,000 | AID 2239, 2010;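 active = fluorescence ratio B-score at least 3 SD of library B-scores, with initial fluorescence B-score within 3 of them, cut at about 5.3 in these data; same plate scores as AID 2156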;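 also: B-score of peak minus minimum over baseline fluorescence ratio after K+ and Tl+ stimulus; positive B-score means potentiation of KCNQ2 with more thallium influx and brighter signal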
Kir21 confirm: mouse Kir2.1 channel blockers, retest, confirmation, cell-based, FluxOR thallium flux, duplicate; shares compounds with KCNQ2 pot; AID 2032, 2009; Tl flux remaining, % of negative control (hits give low values), % at 10 µM; hit rate 41% among 2,300; Kir2.1-expressing cells, FluxOR thallium flux fluorescence; hits give low values;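 active = Primary-screen hit whose thallium flux fell at least 3 control SD below untreated wells in both duplicates, with normal baseline fluorescence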;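 also: 0% = blank wells without stimulus and 100% = stimulated no-compound controls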
HEK293 ctr: counter-screen for Kir2.1 inhibitors: effect in parental HEK293 cells; hit rate 19% among 2,300; FluxOR signal as % of negative control (100 = no effect), % at 10 µM; FluxOR thallium flux fluorescence; 0% = unstimulated blank wells; shares compounds with KCNQ2 pot; AID 2105;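 active = dye signal at least 3 control SD above or below untreated wells in both duplicates, raw fluorescence within 3, either direction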;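 also: percent is based on the flux ratio of peak minus minimum fluorescence over baseline F0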
CHO-K1 Tl ctr: nonspecific thallium flux increase in parental CHO-K1, confirmation, counter-screen for KCNQ2 potentiator project, cell-based, FluxOR thallium flux, duplicate | activity increase over 3SD of controls, % at 10 µM | parental CHO-K1 cells, FluxOR thallium flux fluorescence; zero = vehicle mean+3SD, 100% = vehicle-minus-blank window | hit rate 43% among 1,200 | AID 2282, 2010 | shares compounds with KCNQ2 pot;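 active = signal rise of at least 3 SD above the untreated control mean, in both duplicate wells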;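 also: counter screen of KCNQ2 potentiator hits so any rise reflects channel-independent effects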
KCNQ1 pot spec: human KCNQ1 channel potentiation off-target, confirmation, selectivity assay for KCNQ2 potentiator project, cell-based, CHO, FluxOR thallium flux. shares compounds with KCNQ2 pot. CHO KCNQ1 stable, FluxOR thallium flux fluorescence; beyond 3SD, as % of vehicle-control signal. activation over 3SD threshold, % at 10 µM. hit rate 28% among 1,200. AID 2283, 2010;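 active = fluorescence ratio rise of at least 3 SD of vehicle wells above their mean, in both replicate wells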;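 also: 0% = vehicle mean plus 3 SD and 100% = vehicle minus unstimulated blank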
KCNQ2 pot conf: rat KCNQ2 channel potentiators, confirmation, cell-based, CHO, FluxOR thallium flux, duplicate; CHO-KCNQ2 cells, FluxOR thallium flux fluorescence; shares compounds with KCNQ2 pot; potentiation, less the hit threshold, % at 10 µM; hit rate 68% among 1,200;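 active = fluorescence ratio rising 3 SD or more over the vehicle control mean in both replicates, plus primary screen hit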;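 also: peak minus minimum thallium fluorescence divided by baseline after K/Tl stimulus; 0% = vehicle mean plus 3 SD and 100% = vehicle minus unstimulated blank difference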
Kir2-1 sel: mouse Kir2.1 channel activation off-target, confirmation, selectivity assay for KCNQ2 potentiator project, cell-based, HEK293, FluxOR thallium flux; shares compounds with KCNQ2 pot; HEK293 Kir2.1, FluxOR thallium flux fluorescence; activity over 3SD threshold, % at 10 µM; hit rate 2% among 1,200; AID 2345, 2010;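 active = fluorescence ratio rise of at least 3 SD above the vehicle-control mean, seen in both replicates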;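 also: 0% = vehicle mean plus 3 SD and 100% = vehicle minus no-stimulus blank window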
KCNQ2 W236L pot: potentiators of retigabine-insensitive KCNQ2 W236L, mechanism study for KCNQ2 potentiator project, cell-based, rat KCNQ2 W236L, CHO, automated patch clamp; shares compounds with KCNQ2 pot; current increase over 3SD of negative controls (%), hits give high values, % at 25 µM; automated patch clamp current; hit rate 10% among 940;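 active = current increase at least 3 SD of the untreated controls above them in both duplicate recordings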
* hit, by the source's call; i = inactive; x = no result given. Most compounds without a hit are left out; they make up all but 1.6% or so of the library.

SMILES	KCNQ2 block	KCNQ2 pot	Kir21 confirm	HEK293 ctr	others
O=C(NCCN1CCOCC1)c1c(O)nc2sccn2c1=O	i	0.81	x	x
CC(NCC(O)COc1ccc2ccccc2c1)c1ccccc1 (stereo not given)	i	0.03	x	x
Cc1cc2nc(CS(=O)(=O)c3ccccc3)cc(=O)n2[nH]1	i	0.04	x	x
CC(=O)n1c(-c2ccccc2)c(CO)c2ccccc21	i	0.08	x	x
CCOC(=O)Cn1c2c(c(=N)c3ccccc31)CCC2	i	0.87	x	x
Cc1cccc(C(=O)NCCC(=O)Nc2ccc(F)c([N+](=O)[O-])c2)c1	i	0.01	x	x
COc1ccc(C(=O)Nc2ccccc2C(N)=O)cc1	i	0.25	x	x
O=C1CC(O)(C(F)(F)F)Oc2c1ccc1ccccc21 (stereo not given)	i	5.7*	i	248%*	CHO-K1 Tl ctr=-10;KCNQ1 pot spec=7.6*;KCNQ2 pot conf=44*;Kir2-1 sel=-34;KCNQ2 W236L pot=i
O=C(NC(=S)N1CCN(c2ccc(Cl)cc2[N+](=O)[O-])CC1)c1ccco1	i	x	x	x
O=C(CCCn1nnc(-c2cccnc2)n1)c1ccc(F)cc1	i	x	x	x
CCOc1ccc(NC(=O)CC(Cc2cc(C)cc(C)c2)C(=O)O)cc1 (stereo not given)	i	1.2	x	x
Nc1[nH]n2c(=O)cc(-c3ccccc3)nc2c1N=Nc1ccc(S(N)(=O)=O)cc1	i	1.4	x	x
O=[N+]([O-])c1ccc(OCn2cncn2)cc1	i	0.1	x	x
CC1CCCCC1NC(=S)NC(=O)c1cccs1 (stereo not given)	i	8.4*	i	188%*	CHO-K1 Tl ctr=44*;KCNQ1 pot spec=23*;KCNQ2 pot conf=15*;Kir2-1 sel=-24;KCNQ2 W236L pot=i
COc1ccc(/C=C/C(=O)N2CCCc3ccccc32)c(OC)c1	i	x	x	x
Cc1ccc(-n2ncc3c2CC(C)(C)CC3NC(=O)c2ccncc2)cc1 (stereo not given)	i	0.58	x	x
COc1ccc(-c2cnc(SCC(=O)Nc3cc(C)on3)n2Cc2ccco2)cc1	i	x	x	x
CSc1ccc(CN2CCC(C(=O)NCc3ccc(C)cc3)CC2)cc1	i	x	x	x
Cc1cccc(OCC(=O)NCC(=O)N/N=C/c2cc(Br)cc(Br)c2O)c1	i	10*	i	i	CHO-K1 Tl ctr=6.9*;KCNQ1 pot spec=0.7*;KCNQ2 pot conf=-12;Kir2-1 sel=-27
O=C(Nc1ccc(C(=O)N2CCOCC2)cc1)c1cccc([N+](=O)[O-])c1	i	0.35	x	x
CN(CC1CCOCC1)C(=O)CC1C(=O)NCCN1Cc1ccc(F)c(F)c1 (stereo not given)	i	x	x	x
OCCCNCc1ccc(N(c2ccccc2)c2ccccc2)cc1	i	x	23%*	i
CC(=O)N(C1CC(C)C(C#N)(C#N)C1(C#N)C#N)N(C)C (stereo not given)	i	24*	i	63%*
COc1ccc(CC(=O)Oc2ccc(C)cc2Br)cc1OC	i	0.77	x	x
CC(C)[C@H](NC(=O)[C@@H]1CSC2c3ccccc3C(=O)N21)C(=O)NC1CCCCC1 (stereo not given in full)	i	1.2	x	x
SMILES	KCNQ2 block	KCNQ2 pot	Kir21 confirm	HEK293 ctr	others
N=c1n(CCN2CCCCC2)c2ccccc2n1CC(O)c1cccc(Br)c1 (stereo not given)	i	x	40%*	i
CC(C)CC(=O)/C(=C/c1ccc(N(C)C)cc1)n1cncn1	i	1.2	x	x
CCN(C(=O)COC(=O)C1CCN(S(=O)(=O)c2ccc3c(c2)OCCO3)CC1)C1CCCCC1	i	x	x	x
Oc1c(N=Nc2ccccn2)ccc2ccccc12	i	5.9*	i	i	CHO-K1 Tl ctr=91*;KCNQ1 pot spec=-14;KCNQ2 pot conf=28*;Kir2-1 sel=-39;KCNQ2 W236L pot=i
COc1ccc(CNC(=O)COC(=O)CO/N=C(\C)c2ccc3c(c2)OCO3)cc1	i	0.1	x	x
CCOC(=O)C1=C(C)NC(=O)/C1=C\N(C)C	i	1.6	x	x
CC(CC(=O)O)Nc1ccccc1O (stereo not given)	i	x	x	x
Clc1ccc(OCCOCCNCc2ccccc2)cc1Cl	i	x	22%*	i
S=c1[nH]cnc2scc(-c3ccc(Cl)cc3)c12	i	9.6*	i	142%*	CHO-K1 Tl ctr=-5;KCNQ1 pot spec=-4;KCNQ2 pot conf=14*;Kir2-1 sel=-31;KCNQ2 W236L pot=i
COc1cccc2sc(Nc3nc(-c4ccccn4)cs3)nc12	i	21*	i	i	CHO-K1 Tl ctr=-10;KCNQ1 pot spec=-13;KCNQ2 pot conf=-89;Kir2-1 sel=-45;KCNQ2 W236L pot=i
CN(c1ccc(OCC(=O)Nc2nc3ccccc3s2)cc1)S(=O)(=O)c1ccccc1	i	x	x	x
CCc1cc(Br)ccc1NC(=S)NCCc1ccccc1	i	x	62%*	i
COc1ccc(CCNCC(O)COc2cccc(Br)c2)cc1 (stereo not given)	i	0.09	25%*	i
CC(C)Cn1c(=O)c(C(=O)NCc2ccccn2)c(O)c2ccccc21	i	15*	i	i	CHO-K1 Tl ctr=-16;KCNQ1 pot spec=-14;KCNQ2 pot conf=-13;Kir2-1 sel=-27
CCC(NC(=S)NC1CCCCC1)c1ccc(C(C)C)cc1 (stereo not given)	i	14*	i	i	CHO-K1 Tl ctr=18*;KCNQ1 pot spec=-25;KCNQ2 pot conf=54*;Kir2-1 sel=-32;KCNQ2 W236L pot=i
O=C(CSc1nnc(C2CC2)n1CC1CCCO1)Nc1cccc(Cl)c1 (stereo not given)	i	x	x	x
N#CCCN/N=C(\Cc1nc2ccccc2[nH]1)c1ccccc1	i	x	x	x
N=c1c2c(-c3ccccc3)c(-c3ccccc3)n(Cc3ccco3)c2ncn1CCCn1ccnc1	i	x	32%*	64%*
O=C(c1ccc(S(=O)(=O)N2CCCCC2)cc1)N1CCCC(C(F)(F)F)C1 (stereo not given)	i	x	x	x
